This is a sample that favours compounds with a hit; in the whole collection about 4.2% have one here.
tim23-1 inh: growth inhibitors of tim23-1 mutant yeast. AID 463212. hit rate 1.3% among 330,000. inhibition, % at 20 µM. S. cerevisiae tim23-1 growth, BacTiter-Glo luminescence, 24 h;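 active means growth inhibition of the mutant yeast at or above 50%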;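 further: temperature-sensitive mutant grown at 25 °C; plate controls were DMSO-treated mutant yeast for no effect and medium wells lacking yeast for full effect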
V-ATPase pHluor: regulators of yeast V-ATPase proton transport. S. cerevisiae, pHLuorin cytosolic pH fluorescence. response, % at 10 µM. hit rate 0.37% among 350,000; in the data active means response mostly above about 7.3%, no sharp cut-off; inactive means mostly below about 5.4%; further: actives read high
NALP1 yeast inh: NALP1 inhibition | hit rate 0.61% among 280,000 | AID 2071 | S. cerevisiae NALP1/ASC/caspase-1 growth, X-gal OD620, 72 h | inhibition, % at 10 µM; in the data active means inhibition mostly above about 24%, no sharp cut-off; inactive means mostly below about 32%
NLRP3 yeast inh: blocks the NALP3 inflammasome reconstituted in yeast | Yeast reconstituted NLRP3/ASC/caspase-1, beta-gal luminescence, 24 h | inhibition, % at 10 µM | hit rate 0.39% among 330,000;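 active means inhibition of 50% or more; inactive means inhibition below 50%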;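 further: plate controls were induced DMSO wells for no effect and uninduced yeast grown without galactose for full effect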
tim10-1 inh: growth inhibitors of tim10-1 mutant yeast | hit rate 2.2% among 330,000 | S. cerevisiae tim10-1 ts strain growth, BacTiter-Glo, 24 h | inhibition, % at 20 µM;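 active means inhibition of at least 40%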;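 further: mutant grown at 25 °C; 0% = DMSO wells with yeast and 100% = wells holding no yeast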
TIM10 inh: growth inhibitors of TIM10 yeast strain | S. cerevisiae TIM10 strain growth, BacTiter-Glo luminescence, 24 h | inhibition, % at 10 µM | hit rate 1.4% among 330,000;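 active means inhibition of 40% or more at the single tested concentration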;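 further: wild-type TIM10 isogenic control strain grown at permissive 25 °C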
V-ATPase pH SP: regulators of yeast V-ATPase proton transport; S. cerevisiae pHLuorin cytosolic pH; response, % at 10 µM; shares compounds with V-ATPase pHluor; hit rate 2% among 980; in the data active means response above about 24%;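 further: plate controls were vehicle wells for no effect and positive control wells for full effect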
Starred values were filed as active, the others as inactive; / = no result given.

SMILES	tim23-1 inh	V-ATPase pHluor	NALP1 yeast inh	NLRP3 yeast inh	tim10-1 inh	TIM10 inh	V-ATPase pH SP
Cc1ccc2nc(N(CCN(C)C)C(=O)C3CCN(S(=O)(=O)c4cccs4)CC3)sc2c1	/	-0.9	/	/	/	/	/
CC(=O)Nc1ccc(NC(=O)C(C)OC(=O)/C=C/c2ccc3c(c2)OCO3)cc1 (stereo not drawn)	5.4	3.3	/	-13.5	-3.1	-6.5	/
CCOC(=O)c1nc2c(ccc3ccccc32)cc1C	32.4	2.7	8.4	9.7	20.4	14.9	-0.7
CC1CCCN(CCC(=O)c2ccc(Br)cc2)C1 (stereo not drawn)	1.3	8.8*	47.4	27.3	5.8	-3.1	15.9
COc1ccccc1NC(=O)C(C)OC(=O)CCCOc1ccccc1 (stereo not drawn)	-7.2	10.9*	/	2.4	-3.4	-24.0	-2.2
CSc1ccc(/C=N/N(C)S(=O)(=O)c2ccc(C)cc2)cc1	12.0	0.3	7.7	41.6	4.0	3.3	/
CCOc1ccc(NC(=O)c2cc3ccccc3cc2OC)cc1	14.4	-2.3	4.0	21.6	7.6	0.7	/
O=C(CSc1nnc(-c2ccccc2)o1)OCc1ccccc1	3.9	-5.0	2.3	15.2	10.9	12.2	3.2
Cc1nc2n(n1)C(O)c1cc([N+](=O)[O-])ccc1S2 (stereo not drawn)	5.2	/	-11.7	15.3	7.2	1.3	/
COc1cccc(NC(=O)C(OC(=O)/C=C/c2ccc3c(c2)OCO3)c2ccccc2)c1 (stereo not drawn)	17.6	10.8*	4.7	-5.9	6.0	3.4	-0.3
COc1cccc(/C=C2\Oc3cc(OC(=O)N4CCOCC4)ccc3C2=O)c1	21.8	3.9	4.1	25.2	24.7	13.7	/
COc1cc2c3c(n(C)c(=O)c2cc1OC)-c1cc2c(cc1C3=O)OCO2	/	2.2	/	/	/	/	/
CC1=NN(c2nc(N)nc(/C(C#N)=C/c3ccc([N+](=O)[O-])o3)n2)C(C)(C)C1	/	47.6*	/	/	/	/	0.0
O=C(/C=C/c1ccccc1)Nc1cccc(C(=O)N2CCCCC2)c1	/	4.0	/	/	/	/	/
CCCCn1c(N)c(N(CCOC)C(=O)c2cc(=O)[nH]c3ccccc23)c(=O)[nH]c1=O	-11.8	0.4	/	-0.9	-1.8	8.4	/
O=C(COC(=O)c1cc(Cl)ccc1[N+](=O)[O-])NC1CC1	1.0	-1.8	/	-1.1	-5.8	7.2	/
Cc1cc(C)cc(NS(=O)(=O)c2ccc3oc(=O)ccc3c2)c1	25.5	13.6*	13.5	22.0	27.6	39.8	2.7
COC(=O)COc1ccc2c(c1)O/C(=C\c1cccc([N+](=O)[O-])c1)C2=O	25.7	12.7*	-4.9	6.3	27.0	27.1	3.4
Cc1oc2c(C)c(O)ccc2c(=O)c1-c1cnn(-c2ccccc2)c1	1.2	2.2	-2.2	6.3	-5.9	7.6	/
CCC(C(=O)NCCc1ccccc1OC)n1nc(C)c2c(C)n(-c3ccccc3)nc2c1=O (stereo not drawn)	7.5	1.9	-0.4	0.5	11.6	-8.2	/
Cc1cc(C)c2sc(N(CCCN(C)C)C(=O)c3ccc(S(=O)(=O)N4CCc5ccccc5C4)cc3)nc2c1	1.3	-0.8	/	13.6	2.9	3.4	/
O=C(O)c1cccc(S(=O)(=O)Nc2ccc3c(c2)CCC3)c1	-4.1	-2.0	-19.6	5.3	0.5	0.9	/
CCCCCCN1C[C@H](O)[C@@H](n2cc(-c3ccc(F)cc3)nn2)C[C@@H]1c1ccccc1	/	-0.8	/	/	/	/	/
CN(C(=O)c1cc2ccccc2cc1O)C1CCCCC1	41.5	-1.6	20.2	21.2	27.7	15.7	/
CCc1c(C#N)c(=O)[nH]c(=O)n1-c1ccccc1	11.0	10.0*	/	2.4	-0.8	-3.3	-1.4
COC(=O)c1c(NC(=O)c2ccco2)sc(C)c1C	4.8	-1.2	9.1	13.8	21.3	4.0	/
COC(=O)c1ccccc1NC(=O)CN1CCCCC1	7.4	11.7*	22.3	10.2	1.5	-7.4	1.3
CC(C)CN1C(=O)/C(=C/c2ccco2)NC1=S	17.7	3.5	20.9	9.2	22.1	22.4	/
CCCCCOc1ccc2oc(=O)c3c(c2c1)CCCN3C(=O)CN1CCCC(C(=O)OCC)C1 (stereo not drawn)	46.6	12.9*	0.5	4.9	26.6	33.9	2.0
Cc1ccccc1-c1ccccc1CN1[C@@H](C(C)C)COCCS1(=O)=O	41.8	8.8*	/	/	14.1	-7.9	1.6

High-throughput results deposited in PubChem by several laboratories.
